# Source: PubChem BioAssay (NCATS)
# Several values for one entry are separate records, joined by “and”; a condition that tells them apart may be missing. Equal values may be shown once. Results filed as inconclusive are left out. Activity calls are given as the source filed them. Calls come from the whole dose curve; as a rule, active = well fitted cell-killing curve with a large enough effect; inconclusive = small, poorly fitted or top-dose-only effect; inactive = flat fitted curve, though single readings scatter.
# Experiment: Cellular viability qHTS for adrenocortical cancer (ACC) cell line SW-13 (AID 1963989); note: nearly all actives have a fitted effect of over 65% in size;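 for activity (max response): cells grown in serum-free medium with ITS supplement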
# Details: SW-13 ACC cells viability, CellTiter-Glo, 48 h; activity (max response): stronger effect = lower value
# Source text: PI: Naris Nilubol, MD Surgical Oncology Program, National Cancer Institute (NCI) National Institute of Health (NIH), Bethesda, Maryland Adrenocortical cancer (ACC) is a rare malignancy with poor survival outcomes and few treatment options. Currently, mitotane is the only FDA-approved therapy for ACC. Although adjuvant radiation therapy is rarely utilized, it has the potential to improve survival in select cases. Through a quantitative high-throughput drug screen (qHTS), we identified auranofin (AF), a thioredoxin reductase (TXNRD) inhibitor, as a promising candidate drug. This study aims to evaluate whether AF can enhance the efficacy of radiation therapy in the treatment of ACC. Two human ACC cell lines, SW-13 and NCI-H295R, were screened using the National Center for Advancing Translational Sciences (NCATS) Pharmaceutical Collection (NPC) and the Mechanism Interrogation PlatE (MIPE) library (~4,991 compounds). CellTiter-Glo (Cat # G7570, Promega, Madison, WI) was utilized to measure cell viability. Described herein are the results of the corresponding viability assay.
# PROTOCOL TABLE (as described by Inglese J, Shamu CE and Guy RK. 2007) SEQUENCE No. (e.g., 1, 2, 3, etc.); […] (e.g., Cells, Incubation, Reagent, etc.); VALUE; DESCRIPTION. 1; Cells; 5 uL; white, solid-bottom, 1536-well tissue-culture treated plates. 2; Time; overnight culture at 37C with 5% CO2. 3; Compounds and control; 23 nL; Kalypsis pin tool (Wako USA) equipped with a 1536-well pin head to transfer to the assay plates. 4; Time; 48 hours; 37C with 5% CO2. 5; Reagent; 4 uL; CellTiter-Glo luminescent substrate mix. 6; Time; 20 min at room temperature. 7; Detection; Luminescence; ViewLux plate reader NOTES (numbers refer to Sequence numbers above) 1. SW13 cells were harvested from a T175 flask and resuspended in ITS-supplemented DMEM serum-free medium at a concentration of 300 000 cells/mL. Then 5 uL of resuspended cells were dispensed into each well of white, solid-bottom, 1536-well tissue-culture-treated plates using a multidrop combi dispenser. The plates were covered with stainless steel gasket lids. 2-3. The plates were cultured overnight at 37C with 5% CO2. Twenty-three nL of compounds (eight selected concentrations from the NPC / MIPE) or positive control (10 mM stock of bortezomib) in DMSO was transferred to each well of the assay plate using a pin tool (Kalypsys, San Diego, CA, USA). The final concentration of the compounds in the 5 uL assay volume ranged from 0.5 nM to 46 uM. 4-6. After 48 hours of incubation at 37C and 5% CO2, 4 uL of CellTilter-Glo luminescent substrate mix (Promega, Madison, WI, USA) was added to each well. Then the plates were incubated for 20 minutes at room temperature. 7. After incubation, luminescence was measured using a ViewLux plate reader (PerkinElmer, Waltham, MA, USA) with a clear filter was used to measure the number of metabolically competent cells. To determine compound activity in the qHTS assay, the titration-response data for each sample was plotted and modeled by a four-parameter logistic fit yielding IC50 and efficacy (maximal response) values. […] REFERENCES: Inglese J, Shamu CE and Guy RK, Reporting data from high throughput screening of small molecule libraries, Nature Chemical Biology, 2007, 3(8): 438-441. doi.org/10.1038/nchembio0807-438.
# % is set by controls: 0 for no effect and ±100 for the full control effect.
SMILES,Potency,activity (max response)
COc1cc(C(=O)NC2CCN(C)CC2)ccc1Nc1ncc2c(n1)N(C1CCCC1)CCC(=O)N2C(C)C,25.1 µM (active),–
CC1=NN(c2ccc(C(=O)O)cc2)C(=O)/C1=C/c1ccc(-c2cc(C)c(C)cc2[N+](=O)[O-])o1,–,11.6% (inactive)
O=C(O)c1ccc(OCCN2CCCCC2)cc1,–,10.8% (inactive)
O=C(Nc1ccnc(NC(=O)C2CC2)c1)c1c(Cl)cccc1Cl,15.8 µM (active),–
COc1ccc(S(=O)(=O)Nc2cccnc2Nc2ccc(O)cc2)cc1,3.16 µM (active),–
N[C@@H](Cc1cc(I)c(O)c(I)c1)C(=O)O,–,8.5% (inactive)
CCCCC1C(=O)N(c2ccccc2)N(c2ccc(O)cc2)C1=O (stereo not given),16.4 µM (active),–
CC(=O)O[C@H]1C[C@@H]2CC[C@@H]3[C@H](CC[C@@]4(C)[C@H]3C[C@H]([N+]3(C)CCCCC3)[C@@H]4OC(C)=O)[C@@]2(C)C[C@@H]1N1CCCCC1,–,0.69% (inactive)
CN[C@@H](C)C(=O)N[C@@H]1C(=O)N(Cc2c(C)ccc3ccccc23)c2ccc(C#N)cc2N(C(C)=O)[C@H]1C,–,3.96% (inactive)
COc1ccc([C@@H]2CNC(=O)C2)cc1OC1CCCC1,–,-15.2% (inactive)
NC(=O)c1cccc(-c2cccc(OC(=O)NC3CCCCC3)c2)c1,–,-29.9% (inactive)
CC(C)(O)[C@H]1CC[C@@](C)([C@H]2[C@@H](O)C[C@@]3(C)[C@@H]4C[C@H](O[C@@H]5O[C@H](CO)[C@@H](O)[C@H](O)[C@H]5O)[C@H]5C(C)(C)[C@@H](O[C@@H]6OC[C@@H](O)[C@H](O)[C@H]6O)CC[C@@]56C[C@@]46CC[C@]23C)O1,–,1.01% (inactive)
CCNC(=O)CCC/C=C\C[C@@H]1[C@@H](/C=C/C(O)CCc2ccccc2)[C@@H](O)C[C@@H]1O (stereo not given in full),–,-10.9% (inactive)
Clc1ccc(C(Cn2ccnc2)OCc2ccc(Sc3ccccc3)cc2)c(Cl)c1 (stereo not given),31.6 µM (active),–
CC(C)CC(=O)Nc1n[nH]c2c1CN(C(=O)C1CCN(C)CC1)C2(C)C,3.98 µM (active),–
O=C1OC(COc2ccccc2[N+](=O)[O-])CC1Cc1ccccc1 (stereo not given),–,-13.4% (inactive)
C=CCc1cc(OC)c(O)c(C(=O)NCCO)c1,–,-2.94% (inactive)
Cc1cc(O)c2c(c1)C(=O)c1cccc(O)c1C2=O,–,-6.49% (inactive)
CC(=O)N(O)CCCCCNC(=O)CCC(=O)N(O)CCCCCNC(=O)CCC(=O)N(O)CCCCCN,28.2 µM (active),–
CN1[C@@H]2CC(OC(=O)[C@H](CO)c3ccccc3)C[C@H]1[C@@H]1O[C@@H]12 (stereo not given in full),–,1.78% (inactive)

SMILES,Potency,activity (max response)
NCc1c[nH]c(=S)n1[C@H]1CCc2c(F)cc(F)cc2C1,–,-7.85% (inactive)
O=C(C[C@@H]1C/C=C\CCC(=O)O[C@H](c2ccccc2)CNC1=O)NCc1ccc(Cl)cc1,–,11.5% (inactive)
CCN(CC)CCOc1ccc(C(O)(Cc2ccc(Cl)cc2)c2ccc(C)cc2)cc1 (stereo not given),20.6 µM (active),–
O=C(O)Cn1cnnn1,–,12.6% (inactive)
Cc1cc(-c2ccccc2)nnc1NCCN1CCOCC1,–,-11% (inactive)
CC1(C)NC(=O)N(c2ccc([N+](=O)[O-])c(C(F)(F)F)c2)C1=O,–,-3.44% (inactive) and -9.93% (inactive)
CN/C(=C\[N+](=O)[O-])NCCSCc1csc(CN(C)C)n1,–,7.35% (inactive)
OC(CCCN1CCCCC1)(c1ccccc1)c1ccccc1,–,-5.81% (inactive)
O=C(CCCCCCNC(=O)c1cnc(N(c2ccccc2)c2ccccc2)nc1)NO,15.8 µM (active),–
CS(=O)(=O)N1CCN(Cc2cc3nc(-c4cccc5[nH]ncc45)nc(N4CCOCC4)c3s2)CC1,17.8 µM (active),–
C=CC(=O)N1CC/C(=C\c2ccc(F)c([N+](=O)[O-])c2)C(=O)/C(=C/c2ccc(F)c([N+](=O)[O-])c2)C1,0.794 µM (active),–
COc1cc2c(cc1OC(C)C)[C@H](c1ccc(Cl)cc1)N(c1ccc(N(C)CC3CCC(N4CCN(C)C(=O)C4)CC3)cc1)C(=O)C2 (stereo not given in full),25.1 µM (active),–
COc1cccc(-c2cc(=O)c3ccccc3o2)c1N,–,0.813% (inactive)
CCOC(=O)c1ccc(NC(=O)CN2CCCCC2)cc1,–,-5.52% (inactive)
Clc1cc(Cl)cc(CNc2ncncc2-c2ccc3c(c2)OCO3)c1,10 µM (active),–
CCCCCN=C(N)N/N=C/c1c[nH]c2ccc(OC)cc12,13 µM (active),–
Cc1cc(C)c(NC(=O)CN(CC(=O)O)CC(=O)O)c(C)c1Br,–,9.39% (inactive)
C[C@H]1[C@H]2CC[C@H]3[C@@H]4CC=C5C[C@@H](N(C)C)CC[C@]5(C)[C@H]4CC[C@]23CN1C,–,-17.7% (inactive)
O=C(NCC(O)CO)c1c(I)c(C(=O)NCC(O)CO)c(I)c(N(CCO)C(=O)CO)c1I (stereo not given),–,-7.35% (inactive)
O=C(CCN1CCN2CCCC2C1)N1c2ccccc2Sc2ccc(Cl)cc21 (stereo not given),–,-13.8% (inactive)
